Experimental findings from the supplement of paper PMC3414501 are described below.

The subject of experiment [1] is S. cerevisiae SK1 pCDA2-eGFP (USY613), sporulating. Nature of the experiment: CDA2-GFP sporulation assay sensitivity score (z-score vs DMSO controls); higher = stronger inhibition of sporulation, active = hit call of the paper.
The subject of experiment [2] is S. cerevisiae AD1-9 (efflux-pump deficient), vegetative growth in YPD. Nature of the experiment: growth sensitivity score (doubling time z-score vs DMSO controls); higher = slower growth, strongly negative scores also mark growth inhibition (complete suppression), active = hit call of the paper. In a few lines: (§1)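 Saccharomyces cerevisiae strains BY4741 and AD1-9 were seeded in rich medium in microtiter plates at an OD600 of 0.065. Compounds were added at a 1:100 dilution of DMSO stock. Optical density was read every 15 min for 24 hours on a Tecan GENios reader. Average doubling time was the time taken to reach a set generation point divided by generation number, and the growth sensitivity score was (compound mean − DMSO-control mean)/DMSO-control SD, using eight DMSO controls per experiment.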

Experiment [3] concerns S. cerevisiae BY4741 (wild-type), vegetative growth in YPD. The description is as above. In short, it runs like this:
as §1

Structures can show the parent of a compound that is named as a salt.
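Wherever CDA2-GFP sporulation assay sensitivity score (z-score vs DMSO controls) is given: active if sensitivity score above 5.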

With `CS(=O)(=O)c1ccc(C2=C(c3ccccc3)C(=O)OC2)cc1` [Rofecoxib] (stock concentration (mM, diluted 1:100): 10), the “CDA2-GFP sporulation assay sensitivity score” value in experiment [1] is 0.79 (inactive). The growth sensitivity score is -0.37 (inactive) in experiment [2] and 0.04 (inactive) in experiment [3].

With `CCN1CCN(c2cc3c(cc2F)c(=O)c(C(=O)O)cn3C2CC2)CC1` [Enrofloxacin] (stock concentration (mM, diluted 1:100): 10), the “CDA2-GFP sporulation assay sensitivity score” value in experiment [1] is 2.66 (inactive). The growth sensitivity score in experiment [2] is 37.5 (active); in experiment [3], 3.15 (active).

Consider `CC1CCN(CCCC(=O)c2ccc(F)cc2)CC1` [Metylperon] (stock concentration (mM, diluted 1:100): 10), for which the “CDA2-GFP sporulation assay sensitivity score” value in experiment [1] was 4.44 (inactive). Further, the growth sensitivity score was 1 (inactive) in experiment [2] and 1.93 (inactive) in experiment [3].

For `C[C@]12C[C@H](O)[C@H]3[C@@H](CCC4=CC(=O)CC[C@@]43C)[C@@H]1CC[C@@H]2C(=O)CO` [Corticosterone] (stock concentration (mM, diluted 1:100): 10), the “CDA2-GFP sporulation assay sensitivity score” value in experiment [1] was 3.57 (inactive). Moreover, the growth sensitivity score in experiment [2] is 2.14 (active); in experiment [3] it was -0.97 (inactive).

In the case of `CC1=C(C(=O)O)N2C(=O)[C@@H](NC(=O)[C@H](N)c3ccccc3)[C@H]2SC1` [Cephalexin monohydrate] (stock concentration (mM, diluted 1:100): 10), the “CDA2-GFP sporulation assay sensitivity score” value in experiment [1] is -1.64 (inactive). Also, the growth sensitivity score in experiment [2] was -0.53 (inactive); in experiment [3], 0.27 (inactive).

Take `CS(=O)(=O)c1ccc(-c2cc(Br)sc2-c2ccc(F)cc2)cc1` (stock concentration (mM, diluted 1:100): 10): the “CDA2-GFP sporulation assay sensitivity score” value in experiment [1] is 12.1 (inactive). The growth sensitivity score was 8.97 (active) in experiment [2] and -0.63 (inactive) in experiment [3].

On to `CCN1CC(CCN2CCOCC2)C(c2ccccc2)(c2ccccc2)C1=O` (stereo not drawn) [Doxapram hydrochloride] (stock concentration (mM, diluted 1:100): 10.4), for which the “CDA2-GFP sporulation assay sensitivity score” value in experiment [1] was -0.58 (inactive). Moreover, the growth sensitivity score in experiment [2] was -0.91 (inactive); in experiment [3] it was -0.29 (inactive).

In the case of `CNC(=C[N+](=O)[O-])NCCSCc1csc(CN(C)C)n1` [Nizatidine] (stock concentration (mM, diluted 1:100): 10), the “CDA2-GFP sporulation assay sensitivity score” value in experiment [1] is -0.14 (inactive). The values for the growth sensitivity score in experiment [2] and in experiment [3] were -0.22 (inactive) and -0.09 (inactive), respectively.

As for `CCC1=C[C@H]2CN(C1)Cc1c([nH]c3ccccc13)[C@@](C(=O)OC)(c1cc3c(cc1OC)N(C)[C@H]1[C@@](O)(C(=O)OC)[C@H](OC(C)=O)[C@]4(CC)C=CCN5CC[C@]31[C@@H]54)C2` [Vinorelbine bitatrate] (stock concentration (mM, diluted 1:100): 7.2), the “CDA2-GFP sporulation assay sensitivity score” value in experiment [1] is 1.77 (inactive). The growth sensitivity score in experiment [2] is -3.29; in experiment [3], -1.83 (inactive).

`Cn1c(NCCN(CCO)CCCc2ccc([N+](=O)[O-])cc2)cc(=O)n(C)c1=O` [Nifekalant hydrochloride] (stock concentration (mM, diluted 1:100): 9.2): the “CDA2-GFP sporulation assay sensitivity score” value in experiment [1] was 0.47 (inactive). The growth sensitivity score was 0.65 (inactive) in experiment [2] and -0.07 (inactive) in experiment [3].

In the case of `CC(=O)[C@@]1(O)CC[C@H]2[C@@H]3C[C@H](C)C4=CC(=O)CC[C@]4(C)[C@H]3CC[C@@]21C` [Medroxyprogesterone] (stock concentration (mM, diluted 1:100): 10), the “CDA2-GFP sporulation assay sensitivity score” value in experiment [1] is -0.44 (inactive). The figures for the growth sensitivity score in experiment [2] and in experiment [3] were 4.15 (active) and -0.01 (inactive), respectively.

For `NC(N)=NC(=O)c1nc(Cl)c(N)nc1N` (stock concentration (mM, diluted 1:100): 8.2), the “CDA2-GFP sporulation assay sensitivity score” value in experiment [1] is 6.05 (active). Moreover, the growth sensitivity score in experiment [2] is 4.88 (active); in experiment [3], 1.27 (inactive).

As to `CCCc1nc2c(C)cc(-c3nc4ccccc4n3C)cc2n1Cc1ccc(-c2ccccc2C(=O)O)cc1` [Telmisartan] (stock concentration (mM, diluted 1:100): 10), the “CDA2-GFP sporulation assay sensitivity score” value in experiment [1] is -1.44 (inactive). Moreover, the results for the growth sensitivity score in experiment [2] and in experiment [3] were 43.7 (active) and 85.7 (active), respectively.

In the case of `Clc1ccc(CO/N=C(\Cn2ccnc2)c2ccc(Cl)cc2Cl)c(Cl)c1` [Oxiconazole nitrate] (stock concentration (mM, diluted 1:100): 10), in experiment [1], the “CDA2-GFP sporulation assay sensitivity score” value was 0.87 (inactive). The values for the growth sensitivity score in experiment [2] and in experiment [3] were 47.9 (active) and 66.3 (active), respectively.

Take `Oc1ccc(/C=C/c2cc(O)cc(O)c2)cc1` [Resveratrol] (stock concentration (mM, diluted 1:100): 10): the “CDA2-GFP sporulation assay sensitivity score” value in experiment [1] is 5.86 (inactive). Also, the results for the growth sensitivity score in experiment [2] and in experiment [3] were -0.99 (inactive) and -0.21 (inactive), respectively.

On to `CC1=Nc2ccc(Cl)cc2S(=O)(=O)N1` [Diazoxide] (stock concentration (mM, diluted 1:100): 10), for which the “CDA2-GFP sporulation assay sensitivity score” value in experiment [1] is 3.2 (inactive). The growth sensitivity score was 0.08 (inactive) in experiment [2] and -0.72 (inactive) in experiment [3].
